Source: PubChem BioAssay
JMJD2A Tudor inh = qHTS Assay for Inhibitors of JMJD2A-Tudor Domain | Lysine-specific demethylase 4A (Homo sapiens), O75164 | AlphaScreen JMJD2A-Tudor / H3K4me3 peptide binding | Potency, µM (doses to about 114 µM), hits mostly inhibitors | 4.4% of 390,000 active; also: nearly all actives have a fitted effect of over 50% in size
BAZ2B inh = qHTS Assay for Inhibitors of BAZ2B; Bromodomain adjacent to zinc finger domain protein 2B (Homo sapiens), Q9UIF8; AlphaScreen BAZ2B-H3K14Ac peptide displacement; Potency, µM (series often up to 114 µM), most hits filed as inhibitors; 4.4% of 360,000 active; also: nearly all actives have a fitted effect of over 60% in size
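Multi-concentration screen (max 110 uM) measuring displacement of acetylated histone H3 peptide from BAZ2B by AlphaScreen, using 50 nM protein, 50 nM peptide and 10 ug/mL streptavidin donor plus Ni-chelate acceptor beads.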
G9a block = qHTS Assay for Inhibitors of Histone Lysine Methyltransferase G9a | Histone-lysine N-methyltransferase EHMT2 (Homo sapiens), Q96KQ7 | G9a H3K9 monomethylation, AlphaScreen, 2 h | Potency, µM (highest dose often 102 µM), hits mostly inhibitors | 8.8% of 350,000 active; also: nearly all actives have a fitted effect of over 75% in size
Target sequence (Q96KQ7 913-1193 limits assumed): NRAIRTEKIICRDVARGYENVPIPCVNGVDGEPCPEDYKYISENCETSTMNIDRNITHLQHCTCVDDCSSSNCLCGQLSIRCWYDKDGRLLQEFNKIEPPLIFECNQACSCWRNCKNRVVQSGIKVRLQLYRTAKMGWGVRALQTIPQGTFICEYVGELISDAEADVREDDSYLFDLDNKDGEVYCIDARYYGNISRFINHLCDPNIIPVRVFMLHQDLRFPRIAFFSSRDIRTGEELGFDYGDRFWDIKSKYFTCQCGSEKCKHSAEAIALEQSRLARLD
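Step 1: enzyme (final 20 nM) with compound, 15 min RT. Step 2: substrate peptide 500 nM and SAM 20 uM, 2 h RT. Step 3: anti-H3K9me1 antibody and AlphaScreen beads, 10 min, then plate read.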
CtBP-E1A blk = qHTS Assay for Inhibitors of the CtBP/E1A Interaction; CtBP / adenovirus E1A interaction (AlphaScreen); AlphaScreen GST-E1A/His-CtBP binding, 1536-well; hits give low values; activity change, % (test concentration not listed); 0.49% of 340,000 active; in the data active = activity change below about -65%; inconclusive = mostly about -30% to -63%
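GST-E1A and His-tagged CtBP (125 nM each as 5X stock) were preincubated with pin-transferred compound for 2 h at 37 °C in the dark, then glutathione donor and nickel acceptor beads were added for 1 h before AlphaScreen reading.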
HP1b binding inh = HTS for Inhibitors of HP1-beta Chromodomain Interactions with Methylated Histone Tails; AlphaScreen HP1-beta / biotin-H3K9me3 peptide binding; Chromobox protein homolog 1 (Homo sapiens), P83916; 0.56% of 390,000 active; Potency, µM (top dose mostly 114 µM), actives largely listed as inhibitors; also: nearly all actives have a fitted effect of over 70% in size
Target sequence (P83916 whole entry, looked up): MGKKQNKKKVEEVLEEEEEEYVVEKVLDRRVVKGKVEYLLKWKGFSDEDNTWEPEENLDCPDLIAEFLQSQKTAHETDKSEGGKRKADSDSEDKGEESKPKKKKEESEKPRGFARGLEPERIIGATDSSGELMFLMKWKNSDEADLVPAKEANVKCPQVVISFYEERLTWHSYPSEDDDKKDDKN
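AlphaScreen: HP1-beta (50 nM) preformed 30 min with biotin-H3(1-18)K9me3 peptide (50 nM) in PBS pH 7.4, 0.01% Tween-20. Compound added for 30 min at RT, then streptavidin donor/nickel chelate acceptor beads (10 ug/mL) for 30 min.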
Six1-Eya2 inh = qHTS Assay for Inhibitors of the Six1/Eya2 Interaction. activity change, % (concentration not given with the values). AlphaScreen GST-Six1/His-Eya2 binding, biochemical; hits give low values. 0.56% of 360,000 active. Homeobox protein SIX1 (Homo sapiens) + Protein phosphatase EYA2 (Homo sapiens), …; in the data active = activity change below about -65%; inconclusive = mostly about -30% to -63%
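AlphaScreen with GST-Six1 and His-Eya2 (5X mix: 250 nM and 500 nM), glutathione donor and nickel acceptor beads; buffer 50 mM Tris pH 8.0, 300 mM NaCl, 1 mM TCEP; 1 h at 37 C in the dark.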
A number is an active result; 0 = inactive; ? = inconclusive; - = no result shown; [ ] = dose if it differs, or a comment. A selection: hits, their analogues and other compounds. The true share with any hit is near 10%. Unless noted, calls follow the shape of the dose curve; as a rule, active = well fitted inhibition curve with a large enough effect; inconclusive = small, poorly fitted or top-dose-only effect; inactive = no such curve, though single readings can be large or run the other way.

SMILES | JMJD2A Tudor inh | BAZ2B inh | G9a block | CtBP-E1A blk | HP1b binding inh | Six1-Eya2 inh
CCOc1ccc(-n2nnnc2SCC(=O)NNC(=O)c2ccco2)cc1 | 22.4µM | 0 | - | 0 | 0 | 0
Cc1cc(C)n(CC(=O)O)c(=O)c1[N+](=O)[O-] | 0 | 0 | 44.7µM | 0 | 0 | 0
CC(C)OC(=O)C(=O)NNc1ccccc1 | 0 | 0 | ? | 0 | 0 | 0
COc1ccc(-c2csc(N(CC(C)C)C(=O)c3ccco3)n2)cc1 | 0 | ? | 0[0.501 µM] | 0 | 0 | 0
Cc1[nH]c(C)c(S(=O)(=O)N2CCN(c3ccccc3)CC2)c1C(=O)N1CCCC1 | 0 | 0 | 45µM | 0 | 0 | 0
C=C1C(=O)CC2=C1[C@](Cc1ccc(F)cc1)(C(=O)OC)N(C(=O)c1ccccc1)C2 | - | - | - | 0 | - | 0
COc1cc(NC(=O)N2CCC(CN3CCOCC3)CC2)cc(OC)c1OC | 0 | 0 | 0 | - | 0 | -
CC(C)Oc1ccc(CNC(=O)c2ccc3c(c2)N(C)CCS3)cc1 | ? | ? | 56µM | 0 | 0 | 0
CC1(c2ccccc2Cl)NC(=O)N(CC(=O)Nc2ccc(N3CCOCC3)cc2)C1=O (centres undefined) | 0 | - | - | 0 | 0 | 0
Cc1onc(-c2ccccc2Cl)c1C(=O)Nc1sc2c(c1C#N)CCC2 | ? | 0 | 10µM | 0 | ? | 0
N#Cc1nc(Cc2ccccc2)oc1N1CCN(c2ccccc2)CC1 | 28.2µM | 10µM | ? | 0 | 14.1µM | ?
CN1CCN(c2ncc3nc(-c4cccc(C#N)c4)c(=O)n(C[C@H]4CCCO4)c3n2)CC1 | - | - | 0[0.501 µM] | - | - | -
O=c1[nH]n(-c2ccccn2)c(=O)c2ccccc12 | 79µM | - | ? | 0 | 0 | 0
COc1cc2c(cc1OC)-c1cc(Nc3cccc(F)c3)nc(=O)n1CC2 | 0 | 0 | 0 | 0 | 0 | -79
CC(C)Nc1nc(NC(C)C)nc(N(C)N)n1 | 35.5µM | 3.16µM | 0 | ? | 0 | ?
Cc1ccccc1CSc1nnc(-c2cccs2)n1Cc1ccco1 | 0 | ? | 0[0.0925 µM] | 0 | 0 | 0
CCOC(=O)c1c(CSc2ccc(C)cc2)n(C)c2cc(Br)c(O)c(CN(C)C)c12 | 32µM | 45µM | 8.9µM | ? | ? | ?
CCN1CCN(c2csc3ccc(Cl)cc3c2=O)CC1 | 0 | 0 | 0 | - | 0 | -
COc1ccccc1N1C(=O)CC(Sc2nc(C)cc(C)n2)C1=O (centres undefined) | 0 | 0 | 0 | 0 | 0 | 0
O=C1CNC(=S)N1CCc1ccc(O)c(O)c1 | ? | 0 | 10µM | 0 | 0 | 0
CN(C)/C=C(\C#N)S(=O)(=O)c1ccccc1 | 0 | 0 | 0 | - | 0 | 0
COc1cc(/C=N/O)cc(Br)c1OC | 0 | 0 | 0 | 0 | 0 | 0
O=C1C=CC(=O)N1c1ccccn1 | 89µM | - | - | 0 | ? | 0
O=C(Cc1cccs1)OCC(=O)c1ccco1 | 79µM | ? | 50µM | 0 | ? | 0
CCN1C(=O)/C(=C\C=C\c2ccccc2[N+](=O)[O-])SC1=S | ? | - | 10µM | 0 | ? | 0
SMILES | JMJD2A Tudor inh | BAZ2B inh | G9a block | CtBP-E1A blk | HP1b binding inh | Six1-Eya2 inh
CS(=O)(=O)c1ncc(N(Cc2ccco2)Cc2cccs2)c(C(=O)Nc2ccccc2F)n1 | 0 | 0 | ? | - | 0 | -
CSc1ncccc1C(=O)NC1CCCCCCC1 | 0 | 0 | 0 | 0 | 0 | 0
CC(C)(C)OC(=O)N/N=C/c1cc(N=Nc2ccccc2)ccc1O | ? | ? | 0 | 0 | 0 | 0
COc1ccccc1Nc1cc(C(=O)NC2CCC(C)CC2)c2ccccc2n1 (centres undefined) | 0 | - | 0 | - | 0 | -
COc1ccc(-c2csc3nc(-c4ccc(F)cc4)oc(=O)c23)cc1OC | 0 | 0 | 0 | - | 0 | -
Cc1cc(=O)[nH]c(SCC(=O)Nc2nc3ccccc3s2)n1 | 0 | ? | 31.6µM | 0 | 0 | 0
CCOc1ccc(NC(=S)N(CCN2CCOCC2)Cc2ccc3c(c2)CCCN3CC)cc1 | 35µM | 11µM | 28µM | 0 | ? | ?
O=[N+]([O-])c1ccc([C@H](O)[C@H](CO)N=Cc2ccccc2O)cc1 | 0 | 0 | 8.91µM | 0 | 0 | 0
COc1ccc(C(=O)NCc2nnc(SCC(=O)c3ccccc3)n2C)cc1OC | 0 | 0 | 56µM | 0 | 0 | 0
CCNc1nc(NCC)nc(NC(N)=S)n1 | 0 | 0 | 25µM | 0 | 0 | 0
COc1ccc(-n2ncc3c2ncn2nc(-c4ccc(Cl)cc4Cl)nc32)cc1 | 0 | 0 | 0 | - | 0 | -
Cc1nc(N)sc1-c1csc(Nc2ccccn2)n1 | 79µM | 0 | ? | ? | 0 | ?
C/C(=N\OCc1nc2ccccc2c(=O)n1/N=C/c1cc([N+](=O)[O-])ccc1O)c1ccccc1 | 0 | 0 | 40µM | 0 | 0 | ?
COCCN(CCOC)Cc1c(O)ccc2c1O/C(=C\c1ccco1)C2=O | 0 | 70.8µM | 4.47µM | 0 | 0 | 0
COc1ccc(S(=O)(=O)N(CC(=O)Nc2cc(C)cc(C)c2)c2ccc(Cl)cc2)cc1 | 0 | 0 | 0 | - | 0 | -
CC(=O)Nc1ccc(Nc2nc3ccc(C)cc3n3nnnc23)cc1 | 0 | 0 | 0 | - | 0 | -
CC(=O)c1ccc(NC(=O)c2noc3c2CCCCC3)cc1 | 0 | 0 | 56.2µM | 0 | 0 | 0
CCN(CC)S(=O)(=O)c1ccc2c(c1)N(CC(=O)Nc1cccc(C)c1C)C(=O)C1CCCN21 (centres undefined) | 0 | 0 | 0 | - | 0 | -
Cc1cccc(NC(=S)NCc2ccco2)n1 | 0 | 0 | 2µM | 0 | 0 | 0
Cc1ccc(/C=C/c2onc(C)c2S(=O)(=O)N2CCC(C(=O)Nc3ccccc3C(F)(F)F)CC2)cc1 | 0 | 0 | 0 | - | 0 | -
O=S(=O)(c1ccccc1S(=O)(=O)N1CCCCC1)N1CCCCC1 | 0 | 0 | 0 | 0 | 0 | 0
Cc1cccc(C)c1Nc1nnc(SCC(=O)Nc2ncc(C(F)(F)F)cc2Cl)s1 | 25µM | 0 | 2.2µM | 0 | 0 | 0
